Assay results reported in ChEMBL document CHEMBL1157539, “Thousands of chemical starting points for antimalarial lead identification” (Nature, 2010).
Where “and” joins values, the source holds several entries; their conditions need not be identical. Equal entries are not always repeated.

How the values were obtained:
Format in all cases: functional
Plasmodium falciparum [1] = experiment: GSK_TCMDC: Inhibition of Plasmodium falciparum 3D7 in whole red blood cells, using parasite LDH activity as an index of growth. Test compounds present at 2uM
Plasmodium falciparum [2] = experiment: GSK_TCMDC: Inhibition of Plasmodium falciparum Dd2 in whole red blood cells, using parasite LDH activity as an index of growth. Test compounds present at 2uM
HepG2 = experiment: GSK_TCMDC: Percent inhibition of human HepG2 cell line. Test compounds present at 10uM.

Row | Structure (SMILES) | Inhibition (Plasmodium falciparum [1]) | Inhibition (Plasmodium falciparum [2]) | Inhibition (HepG2)
1 | CC(=O)Nc1ccc(OCCN(CC(F)(F)F)c2ccc(C#N)cc2C(F)(F)F)cc1 | 81% | 83% | 0%
2 | CC[C@H]1CN2CC[C@H]1C[C@@H]2[C@H](O)c1ccnc2ccc(O)cc12 | 94% | 0% | 0%
3 | Cc1ccc(CC(C)NCC(O)c2cccc(C(F)(F)F)c2)c(C)c1.Cl (configuration not stated) | 99% | 99% | 3%
4 | O=C(/C=C/c1ccc(Cl)c(Cl)c1)NCc1ccc(CN2CCC(c3c[nH]c4ccccc34)CC2)cc1 | 100% | 86% | 59%
5 | CC(C)CNCc1cccc(-c2cccc(CN(C(=O)NC3CCCCC3)C3CCN(Cc4ccccc4)CC3)c2)c1.O=C(O)C(F)(F)F | 97% | 87% | 32%
6 | O=C(Nc1ccccc1OC(F)(F)F)NC1CCC(CN2CCC(c3c[nH]c4ccccc34)CC2)CC1 (configuration not stated) | 100% and 99% | 60% and 70% | 33% and 35%
7 | COc1ccc(C(=O)C2CC2CN2CC=C(c3c[nH]c4cccc(Br)c34)CC2)cc1.O=C(O)C(F)(F)F (configuration not stated) | 88% | 67% | 32%
8 | COC(=O)c1ccc(C[C@@H](C)NC[C@H](O)c2cccc(C(F)(F)F)c2)cc1.Cl | 97% | 93% | 1%
9 | Br.CC[C@H]1CN2CC[C@H]1C[C@H]2[C@H](O)c1ccnc2ccc(C#N)cc12 | 100% | 55% | 0%
10 | CC(=O)C1(c2ccccc2)CCN(CCC2(c3ccc(Cl)c(Cl)c3)CN(C(=O)CC(C)C)CCO2)CC1 (configuration not stated) | 92% | 94% | 7%
11 | Brc1cnc(NC2=NCCN2)c(Br)c1.Cl | 99% | 0% | 0%
12 | CSc1ccc(C[C@@H](C)NC[C@H](O)c2cccc(Cl)c2)cc1.Cl | 97% | 96% | 8%
13 | CC[C@H]1CN2CC[C@H]1C[C@H]2[C@H](O)c1cc(-c2ccc(C)cc2)nc2ccc(OC)cc12.Cl | 99% | 99% | 22%
14 | CCN1CCC2(c3cccc(OC)c3)Cc3nc4ccccc4c(-c4ccccc4)c3CC2C1 (configuration not stated) | 99% | 98% | 0%
15 | CC[C@H]1CN2CC[C@H]1C[C@H]2[C@H](OC(=O)c1ccccc1)c1cc(C#N)nc2ccc(OC)cc12 | 97% | 49% | 19%
16 | CCCCn1c(C)c(C(=O)OCC)c2cc(OC(C)=O)c(Br)cc21 | 98% | 79% | 0%
17 | CC(C)CNCc1cccc(-c2ccccc2CN(C(=O)Nc2ccccc2)C2CCN(Cc3ccccc3)CC2)c1.O=C(O)C(F)(F)F | 100% | 68% | 36%
18 | CC(Cc1ccc(C(C)(C)C)cc1)NCC(O)c1ccccc1.Cl (configuration not stated) | 94% | 89% | 5%
19 | Br.COC(=O)C(C)(C)c1ccc(CC(C)NCC(O)c2cccc(C(F)(F)F)c2)cc1 (configuration not stated) | 99% | 98% | 6%
20 | CCOC(C(=O)OCC1CCCN(C)C1)(c1ccccc1)c1ccccc1 (configuration not stated) | 98% | 3% | 13%
21 | CN(c1cc(NC(=O)c2ccccc2)ccn1)C1CCN(Cc2cccc(F)c2)CC1.O=C(O)C(F)(F)F | 92% | 94% | 0%
22 | CCCCCCCc1cc(O)c2c(c1)OC(C)(C)c1ccncc1-2.Cl | 95% | 52% | 0%
23 | c1ccc(C(OCCC2CCN(Cc3cccc4cccnc34)CC2)c2ccccc2)cc1 | 99% | 99% | 9%
24 | CC[C@H]1CN2CC[C@H]1C[C@H]2[C@H](O)c1cc(-c2cccc(C)c2)nc2ccc(OC)cc12.Cl | 100% | 100% | 15%
25 | Cc1ccc(CC(C)NC[C@H](O)c2cccc(Cl)c2)cc1 (some centres not stated) | 93% | 64% | 0%
26 | CCCCOC(C(=O)OCC1CCCN1C)(c1ccccc1)c1ccccc1 (configuration not stated) | 100% | 2% | 3%
27 | COc1ccc(OC)c(C(O)CNC(C)C)c1.Cl (configuration not stated) | 96% | 0% | 3%
28 | OC(CNC1CCCCC1)c1ccc(Cl)c(Cl)c1 (configuration not stated) | 99% | 96% | 17%
29 | CN(C)CCCOc1ccc(CN2CCC(c3c[nH]c4ccc(NCC5CCCCC5)cc34)CC2)cc1.O=C(O)C(F)(F)F | 99% | 99% | 58%
